Assay [1] in a line: qHTS assay for small molecules that induce genotoxicity in human embryonic kidney cells expressing luciferase-tagged ATAD5 - cell viability (AID 651634; calls by dose curve; further: nearly all actives have a fitted effect of over 25% in size; further: potency means the concentration at half of the fitted maximal effect). An outline of the steps: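 HEK293T ATAD5-luc cells, 2,000/well; compound 15.5 hr, 37C/5% CO2; CellTiter-Fluor 30 min, 37C; fluorescence read.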
On the technique in general: In qHTS, concentration-response curves come from the screen itself.

A short description of assay [2]: qHTS assay for small molecule disruptors of the mitochondrial membrane potential (AID 720635). Further: potency means the concentration at half of the fitted maximal effect. An outline of the steps:
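HepG2 cells exposed to compound 1 hr at 37C, then Mito-MPS dye 30 min. Ratio read of aggregate (540/590 nm) versus monomer (490/535 nm) fluorescence.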

Assay [3] in a line: qHTS assay to test for compound auto fluorescence at 590 nm (red) in HepG2 cells (AID 720674). Summed up:
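Fluorescence at 590 nm emission following 540 nm excitation was recorded from HepG2 wells one hour after compound transfer, with DMSO-only wells as vehicle and Rose Bengal sodium equivalency as the scale.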

The nature of assay [4]: qHTS assay to test for compound auto fluorescence at 590 nm (red) in HEK293 cell free culture (AID 720683). Summed up: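 Cell-free wells of DMEM with 10% FBS received compound, and intrinsic fluorescence was read at excitation/emission 540/590 nm. Values expressed as equivalence to Rose Bengal sodium.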
In assay [5] the target is Glucocorticoid receptor (Homo sapiens) (UniProt P04150). Briefly: qHTS assay to identify small molecule agonists of the glucocorticoid receptor (GR) signaling pathway (AID 720691; active means well fitted activation curve with a large enough effect in the signal ratio in the repeat runs, not every such curve was filed as active; inconclusive means weak or mixed curves, or effect the other way; inactive means no such curve, though single readings can be large or run the other way; the % refers to the signal ratio). Summed up:
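HeLa GR-bla reporter line; cells pre-incubated 4 h, compound in DMSO 18 h at 37 C; LiveBLAzer B/G FRET substrate 2 h RT; fluorescence intensity read-out.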

A short description of assay [6]: qHTS assay to identify small molecule antagonists of the glucocorticoid receptor (GR) signaling pathway - cell viability counter screen (AID 720693). Further: nearly all actives have a fitted effect of over 55% in size.
Assay [7] in a line: qHTS assay for identifying genotoxic compounds that show differential cytotoxicity against isogenic chicken DT40 cell lines with known DNA damage response pathways - wild type cell line (AID 743012). Further: nearly all actives have a fitted effect of over 60% in size. Further: potency means the concentration at half of the fitted maximal effect. Summed up: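 CellTiter-Glo luminescence readout of viability in wild type DT40 cells after 40 h compound exposure at 37 C/5% CO2; 300 cells/well; reagent incubated 30 min at room temperature before reading.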

The nature of assay [8]: qHTS assay for identifying genotoxic compounds that show differential cytotoxicity against isogenic chicken DT40 cell lines with known DNA damage response pathways - Rev3 mutant cell line (AID 743014). Further: nearly all actives have a fitted effect of over 55% in size.
Assay [9] in a line: qHTS assay for identifying genotoxic compounds that show differential cytotoxicity against isogenic chicken DT40 cell lines with known DNA damage response pathways - Rad54/Ku70 mutant cell line (AID 743015). Further: nearly all actives have a fitted effect of over 60% in size.
A short description of assay [10]: qHTS assay to identify small molecule antagonists of the thyroid receptor (TR) signaling pathway - cell viability counter screen (AID 743064). Further: nearly all actives have a fitted effect of over 50% in size. Further: potency means the concentration at half of the fitted maximal effect. Summed up: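 GH3.TRE-Luc rat pituitary cells dosed after 4 hr plating, co-stimulated with T3 at 1 nM final, incubated 23.5 h at 37 C. Viability measured in the same wells by CellTiter-Fluor fluorescence after 30 min further at 37 C.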

Assay [11] is described as follows: qHTS assay to identify small molecule antagonists of the thyroid receptor (TR) signaling pathway (AID 743065). Further: nearly all actives have a fitted effect of over 55% in size. Further: potency means the concentration at half of the fitted maximal effect. Summed up: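 GH3.TRE-Luc rat pituitary cells (two TREs driving luciferase) were dosed with compound, then stimulated with 1 nM T3 (final) for 23.5 h at 37 C. ONE-Glo luminescence was the read-out, with CellTiter-Fluor fluorescence as the cytotoxicity counter-screen.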

The test system of assay [12] is thyroid hormone receptor (rat, GH3 cells). The experiment in a line: qHTS assay to identify small molecule agonists of the thyroid receptor (TR) signaling pathway (AID 743066; calls by dose curve).
Assay [13] has as its target Estrogen receptor (Homo sapiens) (UniProt P03372). Briefly: qHTS assay to identify small molecule agonists of the estrogen receptor alpha (ER-alpha) signaling pathway (AID 743075; calls by dose curve;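 further: HEK293 GripTite cells with ER-alpha and UAS-driven beta-lactamase reporter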; further: potency means the concentration at half of the fitted maximal effect).
Assay [14] can be described thus: qHTS assay to identify small molecule antagonists of the estrogen receptor alpha (ER-alpha) signaling pathway using the BG1 cell line (AID 743080; calls by dose curve; further: series mostly up to about 70 µM; nearly all actives have a fitted effect of over 25% in size). Summed up:
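Antagonist mode: compounds in DMSO were pinned onto BG1-Luc-4E2 cells alongside 17beta-estradiol agonist, incubated 21.5 h, and ERE-driven luciferase measured with ONE-Glo. Cytotoxicity was multiplexed using CellTiter-Fluor fluorescence.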

Assay [15] concerns the target Peroxisome proliferator-activated receptor gamma (Homo sapiens) (UniProt P37231). Briefly: qHTS assay to identify small molecule agonists of the peroxisome proliferator-activated receptor gamma (PPARg) signaling pathway (AID 743094; active means well fitted activation curve with a large enough effect in the signal ratio in the repeat runs, not every such curve was filed as active; inconclusive means weak or mixed curves, or effect the other way; inactive means no such curve, though single readings can be large or run the other way; the % refers to the signal ratio). An outline of the steps:
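HEK293H PPARg-bla cells, 5 h settle at 37C/5% CO2; compound (DMSO) 17 h, 37C; B/G FRET substrate 1 h RT; fluorescence intensity read-out. qHTS format.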

Assay [16] addresses Nuclear receptor subfamily 1 group I member 2 (Homo sapiens) (UniProt O75469). Briefly: Human pregnane X receptor (PXR) activation by small molecules, qHTS assay (AID 1346985). Further: nearly all actives have a fitted effect of over 40% in size. Further: potency means the concentration at half of the fitted maximal effect. Summed up:
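DPX-2 cells (HepG2 co-transfected with a PXR response element and a CYP3A4-promoter luciferase construct) were seeded at 2,000 per well, rested 5 hr at 37C, then exposed to DMSO-dissolved compounds for 24 hr. Activation was read as luciferase luminescence.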

A short description of assay [17]: qHTS assay for small molecule agonists of the p53 signaling pathway (AID 651631; calls by dose curve; further: nearly all actives have a fitted effect of over 15% in size; further: potency means the concentration at half of the fitted maximal effect). Summed up: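 HCT-116 cells carrying a beta-lactamase reporter under p53 response elements were dosed with compound for 16 h at 37 °C. LiveBLAzer B/G FRET substrate was then added for 2 h at room temperature, and fluorescence intensity was read to detect pathway agonism.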
Assay [18] can be described thus: qHTS assay to test for compound auto fluorescence at 460 nm (blue) in HEK293 cells (AID 720678). An outline of the steps: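 Cells were seeded and left to adhere for 4-5 hr at 37C. Compounds were then pin-transferred. After an overnight incubation at 37C under 5% CO2, intrinsic fluorescence at 405/460 nm was measured and referenced to triamterene.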
Assay [19] in a line: qHTS assay to test for compound auto fluorescence at 535 nm (green) in HEK293 cells (AID 720680).
The nature of assay [20]: qHTS assay to identify small molecule that activate the aryl hydrocarbon receptor (AhR) signaling pathway - cell viability counter screen (AID 743086).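 Further: HepG2 liver cells carrying the AhR DRE luciferase reporter; series mostly up to about 70 µM; nearly all actives have a fitted effect of over 45% in size.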 Summed up:
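HepG2-AhR-luc (HG2L7.5c1) cells, 4000/well, treated 24 h at 37 C with compound; viability measured as CellTiter-Fluor fluorescence after 30 min in the same wells as the luciferase read.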

Values joined by “and” are separate entries in the source; they are usually repeats but may differ in a detail not shown here. Equal values may be shown once. Where a structure was tested more than once in an assay, its records may differ in their call. Active and inactive are the calls of the source. Unless noted, the call rests on the fitted dose curve; in most records, active means well fitted curve in the direction sought with a large enough effect in the repeat runs; inconclusive means weak or mixed curves; inactive means no such curve, though single readings can be large; an effect the other way counts as inactive or inconclusive.

Peroxisome proliferator-activated receptor gamma (Homo sapiens), sequence (P37231 whole entry, looked up): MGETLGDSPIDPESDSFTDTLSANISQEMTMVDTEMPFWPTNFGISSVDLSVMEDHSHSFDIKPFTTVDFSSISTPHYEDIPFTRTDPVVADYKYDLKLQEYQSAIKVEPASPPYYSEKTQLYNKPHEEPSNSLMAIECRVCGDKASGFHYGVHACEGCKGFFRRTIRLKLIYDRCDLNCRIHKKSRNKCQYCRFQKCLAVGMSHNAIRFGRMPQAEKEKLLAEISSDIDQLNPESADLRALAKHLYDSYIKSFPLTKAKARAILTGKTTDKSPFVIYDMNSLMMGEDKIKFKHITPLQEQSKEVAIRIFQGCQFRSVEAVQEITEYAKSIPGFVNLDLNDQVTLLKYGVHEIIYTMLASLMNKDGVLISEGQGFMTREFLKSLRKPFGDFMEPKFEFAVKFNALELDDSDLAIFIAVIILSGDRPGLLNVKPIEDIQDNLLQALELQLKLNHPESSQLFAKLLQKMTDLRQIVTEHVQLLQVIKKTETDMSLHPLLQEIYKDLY
Glucocorticoid receptor (Homo sapiens), sequence (P04150 whole entry, looked up): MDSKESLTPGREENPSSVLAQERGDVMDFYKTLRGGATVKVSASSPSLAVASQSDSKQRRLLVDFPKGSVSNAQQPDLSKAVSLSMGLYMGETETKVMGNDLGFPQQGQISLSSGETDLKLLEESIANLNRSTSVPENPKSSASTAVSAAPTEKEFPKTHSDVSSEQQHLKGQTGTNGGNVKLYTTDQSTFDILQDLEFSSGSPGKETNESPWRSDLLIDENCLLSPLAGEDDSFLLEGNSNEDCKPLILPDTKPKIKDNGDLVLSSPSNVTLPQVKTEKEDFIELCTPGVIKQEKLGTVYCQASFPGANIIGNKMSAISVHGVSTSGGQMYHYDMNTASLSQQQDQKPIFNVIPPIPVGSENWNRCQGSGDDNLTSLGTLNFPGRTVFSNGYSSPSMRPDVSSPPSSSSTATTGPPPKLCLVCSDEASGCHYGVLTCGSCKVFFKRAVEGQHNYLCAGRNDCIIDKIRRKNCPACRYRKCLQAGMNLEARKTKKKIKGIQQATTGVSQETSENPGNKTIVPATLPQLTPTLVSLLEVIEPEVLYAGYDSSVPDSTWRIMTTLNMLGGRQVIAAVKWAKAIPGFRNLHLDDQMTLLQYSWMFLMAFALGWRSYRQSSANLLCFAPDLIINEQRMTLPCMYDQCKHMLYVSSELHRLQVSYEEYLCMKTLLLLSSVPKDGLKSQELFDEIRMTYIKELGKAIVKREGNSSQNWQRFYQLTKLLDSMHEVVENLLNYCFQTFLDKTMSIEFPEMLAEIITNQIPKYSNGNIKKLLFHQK
Estrogen receptor (Homo sapiens), sequence (P03372 whole entry, looked up): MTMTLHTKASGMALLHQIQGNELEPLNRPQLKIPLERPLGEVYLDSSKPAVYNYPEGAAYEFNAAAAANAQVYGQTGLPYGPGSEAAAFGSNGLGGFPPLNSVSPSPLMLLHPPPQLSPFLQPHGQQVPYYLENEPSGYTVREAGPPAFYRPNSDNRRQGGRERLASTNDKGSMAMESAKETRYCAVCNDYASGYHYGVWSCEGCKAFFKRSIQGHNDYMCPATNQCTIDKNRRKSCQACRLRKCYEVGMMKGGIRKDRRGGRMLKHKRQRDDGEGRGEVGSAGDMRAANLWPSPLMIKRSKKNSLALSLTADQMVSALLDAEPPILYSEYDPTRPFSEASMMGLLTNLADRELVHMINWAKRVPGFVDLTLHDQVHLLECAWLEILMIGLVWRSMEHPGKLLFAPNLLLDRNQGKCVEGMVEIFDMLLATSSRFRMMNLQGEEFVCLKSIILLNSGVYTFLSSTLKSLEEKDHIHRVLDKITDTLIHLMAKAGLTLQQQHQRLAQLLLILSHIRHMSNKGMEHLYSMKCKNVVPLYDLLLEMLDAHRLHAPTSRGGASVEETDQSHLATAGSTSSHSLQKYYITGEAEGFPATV

Turning to `OC[C@@H](O)[C@H]1O[C@@H]2O[C@@H](C(Cl)(Cl)Cl)O[C@@H]2[C@H]1O`, the Potency entry in [1], in assay [2], in [5], in assay [6], in [7] and in assay [8] was “inactive” in each case. The Potency entry in assay [9], in [10], in [11], in assay [12], in [13] and in assay [14] was “inactive” each time. Further, the Potency result in assay [15] and in assay [16] was “inactive” each time. Besides, the call in [3] and in assay [4] was inactive.

As to `O=[N+]([O-])c1cc(I)c(O)c(I)c1`, the Potency in [17] was 5.31 µM (active); in [1], 23.7 µM (active); in [2] it was 13.3 µM (active); in assay [10] it was 26.6 µM (active); in assay [11], 21.1 µM (active). Besides, the outcome in [3] and in [4] was inactive. The Potency entry in assay [18], in assay [19], in [5], in [20] and in assay [16] was “inactive” throughout.

With `CC[C@H]1[C@@H]2C[C@H]3[C@@H]4N(C)c5ccccc5[C@]45C[C@@H](C2[C@H]5O)N3[C@@H]1O` (some centres not stated), the Potency entry in [17], in assay [18], in assay [19], in assay [5], in assay [8] and in assay [9] was “inactive” throughout. Moreover, the Potency entry in [10], in assay [11], in assay [12], in assay [13], in assay [14] and in assay [20] was “inactive” each time. In addition, in assay [15], the Potency entry was “inactive”. Further, the molecule was called inactive in [3] and in assay [4].

For the molecule `CCC1(c2ccccc2)C(=O)NC(=O)N(C(=O)c2ccccc2)C1=O` (configuration not stated), the Potency entry in assay [1], in [18], in assay [19], in assay [5], in [6] and in assay [7] was “inactive” each time. The Potency entry in [8], in assay [10], in assay [12], in assay [20] and in assay [15] was “inactive” each time. The Potency in assay [2] is 23.7 µM (active). Further, the molecule was called inactive in assay [4].

For the molecule `CCN(CC)C(=O)N[C@H]1C[C@@H]2c3cccc4[nH]cc(c34)C[C@H]2N(C)C1`, the Potency entry in assay [17], in assay [1], in assay [18], in assay [19], in [6] and in assay [10] was “inactive” throughout. Moreover, the Potency result in [12] and in [15] was “inactive” throughout. Besides, the result in assay [4] was inactive. In addition, the Potency in assay [7] is 29.8 µM (active); in assay [16] it was 25.1 µM (active).

As for `CC(=O)Oc1ccc2c3c1O[C@H]1[C@@H](OC(C)=O)C=C[C@H]4[C@@H](C2)N(C)CC[C@@]341`, the Potency result in [17], in assay [1], in assay [2], in assay [18], in assay [19] and in assay [5] was “inactive” each time. In addition, the Potency result in [6], in assay [8], in [9], in assay [10], in assay [11] and in [12] was “inactive” each time. Further, the Potency entry in assay [13], in assay [14], in assay [20], in assay [15] and in [16] was “inactive” each time. For the same molecule, the molecule was classed as inactive in assay [3] and in assay [4]. The Potency result in [7] is “inactive and 68.3 µM (active)”.

`O=C1Nc2ccc(Cl)cc2C(c2ccccc2Cl)=NC1O` (configuration not stated): the Potency entry in assay [17], in [1], in [2], in [18], in [19] and in [5] was “inactive” each time. Also, the Potency entry in assay [6], in assay [8], in [9], in assay [10], in assay [11] and in [12] was “inactive” throughout. In addition, the Potency entry in assay [13], in [14], in assay [20], in [15] and in assay [16] was “inactive” in each case. The outcome in assay [3] and in assay [4] was inactive.

Take `CC(=O)O[C@H]1CC[C@H]2[C@@H]3CCC4=CC(=O)CCC4=C3C=C[C@]12C`: the Potency result in assay [17], in assay [1], in assay [2], in [18], in assay [19] and in assay [5] was “inactive” throughout. In addition, the Potency entry in assay [10], in [11], in assay [12], in assay [14], in assay [15] and in [16] was “inactive” throughout. Besides, the molecule was classed as inactive in [3] and in [4]. Further, the Potency is 23.7 µM (active) in assay [7] and 2.68 µM [inconclusive] (active) in assay [13].

The values above are taken from PubChem BioAssay (Tox21).
